Rows were chosen to be rich in hits. Some 1.2% of all compounds tested hit in one or more screens of this group.
RAD54 inh = inhibitors of human RAD54 branch migration; RAD54 Holliday junction branch migration, FAM/BHQ fluorescence; inhibition, % at 10.4 µM; hit rate 0.14% among 360,000;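 active = mean normalized replicate activity at least 40 and at least half of replicates scoring 40 or more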;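 also: 0% = median of neutral control wells and 100% = median of positive control wells; inhibitors cause a drop in the FAM fluorescence signal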
Glyco luc inh = N-linked glycosylation inhibition | D54 ERlucT glycosylation luciferase reporter, 24 h; percent of 100 nM tunicamycin response | reporter increase, % at 12.5 µM | hit rate 0.23% among 360,000;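 active = mean luciferase reporter signal, scaled so untreated is 0 and the glycosylation-blocking control 100, at or above a set limit in every replicate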;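 also: luciferase carries N-glycosylation sites so blocking glycosylation raises the light; 0% = median of neutral control wells and 100% = median of 100 nM tunicamycin wells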
RAD52 anneal inh = RAD52 (human) annealing inhibition | recombinant RAD52 DNA annealing, FRET fluorescence | inhibition, % at 18.7 µM | hit rate 0.46% among 360,000;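 active = every replicate showing at least 50% inhibition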
Casp6 inh = inhibitors of human caspase-6; inhibition, % at 12.5 µM; purified caspase-6, Z-VEID-R110 cleavage fluorescence; P55212; hit rate 0.53% among 350,000;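 active = mean inhibition across replicates at least about 35%, with every replicate also reaching that limit, limit read from the data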;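 also: 0% = median of neutral control wells and 100% = no fluorescence left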
NSD2 inh = NSD2 (human) methyltransferase inhibition | NSD2 peptide methylation, AlphaScreen, 120 min | inhibition, % at 12.5 µM | AID 743445 | hit rate 0.54% among 310,000; in the data active = inhibition above about 50%
* hit, by the source's call.

For O=C(COc1ccc2c(-c3ccccc3)cc(=O)oc2c1)N[C@@H](Cc1c[nH]c2ccc(O)cc12)C(=O)O the results were RAD54 inh -12.7, Glyco luc inh 50.1*, RAD52 anneal inh -13.4 and Casp6 inh 6.7.
O=S(=O)(O)c1cccc2cccc(Nc3ccccc3)c12 was read as RAD54 inh 19.8, Glyco luc inh 1.3, RAD52 anneal inh -27.7, Casp6 inh 56.2* and NSD2 inh 35.6.
Screening CN(CCC#N)C(=O)COC(=O)/C=C/c1cccs1 returned RAD54 inh -16.3, Glyco luc inh -0.3, RAD52 anneal inh -1.8, Casp6 inh 0.6 and NSD2 inh 0.7.
`C[C@@H]1CN([C@H](C)CO)C(=O)c2cc(NC(=O)c3ccccc3)ccc2O[C@@H](C)CCCCO[C@@H]1CN(C)C(=O)c1ccccc1` gave RAD54 inh 5.3.
`Cc1ccc(C)c(NC(=S)NC(NC(=O)Cc2cccc3ccccc23)C(Cl)(Cl)Cl)c1` (stereo not given) gave RAD54 inh 5.0 and Glyco luc inh 73.5*.
For COC(=O)[C@@H]1[C@@H](CO)[C@@H]2Cn3c(ccc(-c4ccc(F)cc4)c3=O)[C@@H]2N1C(=O)C1CCC1 the results were RAD54 inh 15.7, RAD52 anneal inh -1.7 and Casp6 inh -0.3.
Screening C[C@@H](NC(=O)C[C@@H]1C=C[C@@H](NC(=O)C2CC2)[C@H](CO)O1)c1ccccc1 returned RAD54 inh 0.8, RAD52 anneal inh -21.4 and Casp6 inh 0.4.
Screening COc1cccc(NC(=O)Nc2ccc3c(c2)C(=O)N(C)C[C@H](OC)[C@@H](C)CN[C@H](C)CO3)c1 returned RAD54 inh 23.5, RAD52 anneal inh 67.5* and Casp6 inh -0.9.
O=C(O)/C(=C\c1ccco1)NC(=O)c1cccc2ccccc12 was read as RAD54 inh -6.7, Glyco luc inh 4.0, RAD52 anneal inh -49.2, Casp6 inh 41.4* and NSD2 inh -4.0.
`CC(C)(C)N(Cc1ccccc1)C(=O)COC(=O)c1ccc([N+](=O)[O-])o1` gave RAD54 inh 3.7, Glyco luc inh -1.3, RAD52 anneal inh -16.4, Casp6 inh 45.2* and NSD2 inh 14.8.
Screening Cc1ccc(C)c(N2CCN(C(=O)CCS(=O)(=O)c3ccc4c(c3)NC(=O)CO4)CC2)c1 returned RAD54 inh 1.4, Glyco luc inh -3.1, RAD52 anneal inh -0.8, Casp6 inh 70.6* and NSD2 inh -1.4.
For CCOc1cc(/C=C2/NC(=O)NC2=O)cc(Br)c1OCc1ccc(C(=O)O)cc1 the results were Glyco luc inh 1.0, RAD52 anneal inh -0.6, Casp6 inh 43.2* and NSD2 inh 1.4.
`CCNC(=O)C[C@H]1CC[C@H]2[C@H](COc3ccc(NC(=O)c4ccc(F)c(F)c4)cc3C(=O)N2C)O1` gave RAD54 inh -17.6, RAD52 anneal inh -4.6 and Casp6 inh -1.6.
For O=C(O)c1ccc2[nH]c3c(c2c1)CCCC3 the results were RAD54 inh 4.8, Glyco luc inh 2.3, RAD52 anneal inh -13.7, Casp6 inh 29.0 and NSD2 inh 1.4.
For CC(Oc1ccc2ccccc2c1)C(=O)N/N=C/c1cccnc1 (stereo not given) the results were RAD54 inh -7.3, Glyco luc inh -1.5, RAD52 anneal inh -10.3 and NSD2 inh 0.8.
COc1cccc(S(=O)(=O)N(C)C[C@@H]2Oc3cc(C#CCN(C)C)ccc3S(=O)(=O)N([C@@H](C)CO)C[C@H]2C)c1 was read as RAD54 inh -12.3, RAD52 anneal inh -10.3 and Casp6 inh -0.2.
For N#C[C@@H]1[C@@H](c2ccccc2-c2cccc(F)c2)[C@H](CO)N1C(=O)C1CCCC1 the results were RAD52 anneal inh 113.7* and Casp6 inh -0.6.
`O=C(N1CCOCC1)[C@@]1(Cc2ccccc2)N=C(c2ccc(OCCCO)cc2)O[C@H]1c1ccccc1` gave RAD54 inh -1.1, RAD52 anneal inh 13.5 and Casp6 inh 1.5.
`C[C@@]12C(=O)Nc3ccc(Cl)cc3C(=O)N1[C@H]1c3ccccc3OC[C@@H]1[C@@H]2c1ccccc1` gave RAD54 inh -3.6 and Glyco luc inh 27.6*.
Screening COc1cc(Nc2c3c(nc4ccccc24)CCC3)cc(OC)c1OC returned RAD54 inh 10.9, Glyco luc inh 48.6*, RAD52 anneal inh 7.7, Casp6 inh -4.0 and NSD2 inh 2.5.

Screening results (PubChem BioAssay)
